From PubChem
miR122 inh = activators of miR-122 sensor in Huh7 cells; Huh7 psiCHECK-miR122 Renilla luciferase sensor, 48 h; activation, % at 12.5 µM; 340,000 tested, 0.14% active;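 active = mean activation of 30% or more, with every replicate also reaching 30%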;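 also: higher luciferase signal means stronger suppression of miR-122 activity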
Hits are given with their value; - = inactive. This is one part of a sample in which hits are shown more often than they occur.

SMILES	miR122 inh
CC(C)NC(=O)Nc1ccc2c(c1)C(=O)N(C)[C@@H]1CC[C@@H](CC(=O)NCC(F)(F)F)O[C@@H]1CO2	36.7
Cc1ccc(S(=O)(=O)Nc2ccc3c(c2)C(=O)N(C)[C@@H]2CC[C@H](CC(=O)NCCc4ccncc4)O[C@@H]2CO3)cc1	45
CC(C)CC#Cc1cnc2c(c1)C(=O)N([C@H](C)CO)C[C@@H](C)[C@@H](CN(C)C(=O)Nc1ccccc1F)O2	-
C[C@@H]1CN([C@H](C)CO)C(=O)c2cc(-c3cccnc3)cnc2O[C@@H]1CN(C)C(=O)C1CC1	-
COc1ccc(NC(C)=O)cc1S(=O)(=O)Nc1ccc(S(=O)(=O)N2CCCCC2)cc1	-
C[C@@H]1CN([C@H](C)CO)S(=O)(=O)c2ccc(C3=CCCCC3)cc2O[C@@H]1CN(C)C(=O)Nc1ccc2c(c1)OCO2	31.8
COCC#Cc1cnc2c(c1)C(=O)N([C@@H](C)CO)C[C@H](C)[C@@H](CN(C)C(=O)Cc1cccnc1)O2	-
C[C@H]1CN([C@@H](C)CO)C(=O)c2cc(C#Cc3cccnc3)cnc2O[C@@H]1CN(C)S(C)(=O)=O	-
COCC(=O)N(C)C[C@@H]1Oc2ncc(C#Cc3ccccc3OC)cc2C(=O)N([C@H](C)CO)C[C@H]1C	-
Cc1ccc(Cn2c(NS(=O)(=O)c3ccccc3)nc3ccccc32)cc1	-
COc1cccc(NC(=O)N(C)C[C@H]2Oc3ncc(C#Cc4cccnc4)cc3C(=O)N([C@H](C)CO)C[C@@H]2C)c1	-
COCC#Cc1cnc2c(c1)C(=O)N([C@H](C)CO)C[C@H](C)[C@@H](CN(C)C(=O)Nc1ccccc1OC)O2	-
COc1cc(Cl)cc(/C=N\NC(=O)c2ccc3c(c2)OCO3)c1O	41
CO[C@@H]1CN(C)C(=O)c2cc(NC(=O)Nc3ccccc3)ccc2OC[C@@H](C)NC[C@@H]1C	-
COc1ccc(NC(=O)N(C)C[C@@H]2Oc3ncc(C4=CCCC4)cc3C(=O)N([C@H](C)CO)C[C@H]2C)cc1	-
CC(C)CC#Cc1ccc2c(c1)O[C@@H](CN(C)C(=O)NC1CCCC1)[C@@H](C)CN([C@H](C)CO)S2(=O)=O	-
C[C@H]1CN([C@@H](C)CO)C(=O)c2cc(-c3cccc(C#N)c3)cnc2O[C@@H]1CN(C)C	-
CO[C@@H]1CN(C)C(=O)c2ccc(NS(=O)(=O)c3ccc(C)cc3)cc2OC[C@H](C)N(C)C[C@@H]1C	-
C[C@H](CO)N1C[C@H](C)[C@@H](CN(C)Cc2ccccn2)Oc2cc(C#CC3CC3)ccc2S1(=O)=O	-
CCc1nnc(SCC(=O)Nc2ccc(N3CCOCC3)cc2)o1	32
CO[C@H]1CN(C)C(=O)c2cc(NC(=O)NC(C)C)ccc2OC[C@H](C)N(C(=O)NC(C)C)C[C@@H]1C	-
C[C@@H]1CN([C@H](C)CO)C(=O)c2cc(-c3cccc(F)c3)cnc2O[C@H]1CN(C)C(=O)c1ccccn1	-
CCC(=O)N1C[C@H](C)[C@@H](OC)CN(C)C(=O)c2ccc(NS(C)(=O)=O)cc2OC[C@H]1C	-
C[C@H]1CN([C@@H](C)CO)C(=O)c2cc(C#Cc3ccccn3)cnc2O[C@H]1CN(C)Cc1cccnc1	-
CC(C)CC#Cc1ccc2c(c1)O[C@H](CN(C)C(=O)c1cnccn1)[C@H](C)CN([C@@H](C)CO)S2(=O)=O	36.1
SMILES	miR122 inh
COc1cccc(-c2cnc3c(c2)C(=O)N([C@@H](C)CO)C[C@H](C)[C@H](CN(C)C(=O)Nc2ccccc2F)O3)c1	-
Cc1ccccc1-c1ccc2c(c1)O[C@H](CN(C)C(=O)Nc1ccccc1)[C@@H](C)CN([C@@H](C)CO)S2(=O)=O	-
CCC(=O)N(C)C[C@@H]1Oc2cc(-c3cccnc3)ccc2S(=O)(=O)N([C@H](C)CO)C[C@H]1C	-
CCCCc1cc(=O)oc2cc(C)cc(OC(C)C(=O)O)c12 (stereo not given)	31.7
COc1cccc(-c2cnc3c(c2)C(=O)N([C@@H](C)CO)C[C@H](C)[C@H](CN(C)Cc2cccnc2)O3)c1	-
COCC(=O)Nc1ccc2c(c1)OC[C@@H](C)N(C(C)=O)C[C@@H](C)[C@@H](OC)CN(C)C2=O	-
C[C@H](NC(=O)C[C@@H]1CC[C@H]2[C@H](COc3ccc(NS(=O)(=O)c4ccc(Cl)cc4)cc3C(=O)N2C)O1)c1ccccc1	36.7
C[C@H](CO)N1C[C@H](C)[C@@H](CN(C)CC2CCCCC2)Oc2c(NC(=O)c3ccncc3)cccc2C1=O	-
COc1ccccc1S(=O)(=O)N(C)C[C@@H]1Oc2cc(/C=C/c3ccccc3)ccc2S(=O)(=O)N([C@H](C)CO)C[C@H]1C	-
COc1cccc(C#Cc2ccc3c(c2)O[C@H](CN(C)S(=O)(=O)c2ccccc2F)[C@H](C)CN([C@@H](C)CO)S3(=O)=O)c1	-
COCC(=O)N(C)C[C@@H]1Oc2ncc(/C=C/c3ccccc3)cc2C(=O)N([C@H](C)CO)C[C@H]1C	-
COc1cccc(C#Cc2ccc3c(c2)O[C@@H](CN(C)C(=O)CN2CCOCC2)[C@@H](C)CN([C@@H](C)CO)S3(=O)=O)c1	-
C[C@H](CO)N1C[C@H](C)[C@H](CN(C)Cc2ccc(C(=O)Nc3ccccc3N)cc2)Oc2ccc(NC(=O)C3CC3)cc2CC1=O	-
CCC(=O)Nc1ccc2c(c1)OC[C@@H](C)N(C(=O)CN1CCOCC1)C[C@@H](C)[C@H](OC)CN(C)C2=O	-
C[C@@H]1CN([C@H](C)CO)S(=O)(=O)c2ccc(-c3cccnc3)cc2O[C@H]1CN(C)Cc1ccccn1	-
COc1cccc(NC(=O)N(C)C[C@H]2Oc3ncc(C#Cc4cccnc4)cc3C(=O)N([C@H](C)CO)C[C@H]2C)c1	-
COc1ccc(OC)c(Nc2cc(C)nc3ccc(C)cc23)c1	32.1
C[C@@H]1CN([C@H](C)CO)S(=O)(=O)c2ccc(C#Cc3ccccn3)cc2O[C@H]1CN(C)Cc1ccc(F)cc1	-
CCCC(=O)OCCNc1cc(Sc2nccn2C)c2nonc2c1[N+](=O)[O-]	62
CCCNC(=O)N(C)C[C@@H]1Oc2ncc(C#C[C@@H](C)O)cc2C(=O)N([C@H](C)CO)C[C@@H]1C	-
C[C@@H]1CN([C@@H](C)CO)S(=O)(=O)c2ccc(-c3cncnc3)cc2O[C@@H]1CN(C)C(=O)Cc1ccncc1	-
CCCNC(=O)N(C)C[C@@H]1Oc2ncc(C#C[C@@H](C)O)cc2C(=O)N([C@@H](C)CO)C[C@@H]1C	-
CCCn1c(CC)nc([N+](=O)[O-])c1S(=O)(=O)c1ccccc1	48
CCCC#Cc1ccc2c(c1)O[C@H](CN(C)C(=O)c1cccnc1)[C@H](C)CN([C@H](C)CO)S2(=O)=O	-
COc1ccc(C#Cc2cnc3c(c2)C(=O)N([C@@H](C)CO)C[C@@H](C)[C@H](CN(C)CC2CCOCC2)O3)cc1	-
SMILES	miR122 inh
CCC(=O)N(C)C[C@H]1Oc2cc(-c3cccc(C#N)c3)ccc2S(=O)(=O)N([C@H](C)CO)C[C@@H]1C	-
C[C@H](CO)N1C[C@H](C)[C@H](CN(C)C(=O)c2cccc(F)c2)Oc2ncc(-c3cccc(F)c3)cc2C1=O	-
Cc1cc(C)cc(OCC(O)CN2CCC(CN3C(=O)c4cccc5cccc(c45)C3=O)CC2)c1 (stereo not given)	67
C[C@H]1CN([C@@H](C)CO)C(=O)c2cc(C#Cc3ccccc3F)cnc2O[C@H]1CN(C)C(=O)Cc1ccncc1	-
C[C@H]1CN([C@@H](C)CO)C(=O)c2cc(C#Cc3ccc(F)cc3)cnc2O[C@@H]1CN(C)C(=O)c1ccccc1F	-
C[C@@H]1CN([C@@H](C)CO)C(=O)Cc2cc(NC(=O)Nc3cccc4ccccc34)ccc2O[C@@H]1CN(C)C(=O)NC1CCCCC1	-
